Assay results published in PubChem BioAssay.
Activity calls are given as the source filed them.

Columns and labels:
[1] = binders of probe aFSTL3 on microarray, primary screen, stem cell growth factor project, biochemical, small-molecule microarray, fluorescence 635/667 (AID 1064); settings: higher = more signal;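 also: measures binding of the biotinylated anti-FSTL3 antibody to printed compounds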
[2] = binders from COS7 lysate, DM2A8 probe, primary screen, torsin A project, cell lysate, small-molecule microarray, fluorescence 635/667 (AID 1065); settings: higher = more signal, COS7 lysate expressing mutant human TOR1A
[3] = binders of probe aFGF2 on microarray, primary screen, stem cell growth factor project, biochemical, small-molecule microarray, fluorescence 635/667 (AID 1067); settings: higher = more signal;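 also: measures binding of biotinylated aFGF2 protein to printed compounds on slides; z-score merges feature fluorescence and signal-to-noise across triplicate slides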
[4] = binders of probe aFGF10 on microarray, primary screen, stem cell growth factor project, biochemical, small-molecule microarray, fluorescence 635/667 (AID 1071); settings: higher = more signal;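 also: score merges 667 nm spot intensity and signal to noise from triplicate slides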
[5] = biological target: Neurogenic locus notch homolog protein 2 (Homo sapiens) (UniProt Q04721); assay: Notch2 binders on small-molecule microarrays, primary screen, biochemical, small-molecule microarray, 635 nm fluorescence, stem cell growth factors (AID 1073); settings: Notch2 binding, higher = more signal
[6] = biological target: Pro-neuregulin-1, membrane-bound isoform (Homo sapiens) (UniProt Q02297); assay: NRG1 binders on small-molecule microarrays, primary screen, psychiatric disease protein project, biochemical, small-molecule microarray, fluorescence 635/667 (AID 1075); settings: NRG1 binding, 635 nm fluorescence, higher = more signal;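 also: score combines 667 nm spot fluorescence with signal to noise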
[7] = tested on: Neuregulin-1 EGF-like domain; assay: binders of neuregulin-1 EGF-like domain, primary screen, biochemical, small-molecule microarray, 635 nm fluorescence (AID 1081); settings: small-molecule microarray binding, higher = more signal;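 also: binding of the protein to compounds printed on small-molecule microarray slides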
[8] = FRG1 promoter luciferase signal modulators, primary screen, FRG1 inhibition for FSHD, cell-based, C2C12 myotubes, firefly/Renilla luciferase, luminescence (AID 1084); settings: higher = more signal, called active from +8 up or from −8 down
[9] = binders of probe aFST on microarray, primary screen, stem cell growth factor project, biochemical, small-molecule microarray, fluorescence 635/667 (AID 1086); settings: higher = more signal;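 also: score merges 667 nm fluorescence with signal-to-noise of each printed compound spot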
[10] = binders of probe aHhip on microarray, primary screen, stem cell growth factor project, biochemical, small-molecule microarray, fluorescence 635/667 (AID 1087); settings: higher = more signal;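 also: score merges spot fluorescence at 667nm with spot signal to noise ratio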
[11] = tested on: PRMT1 (protein arginine N-methyltransferase 1); assay: PRMT1 binders on small-molecule microarrays, primary screen, biochemical, small-molecule microarray, 635 nm fluorescence (AID 1088); settings: small-molecule microarray binding, higher = more signal;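 also: binding of Prmt1 protein to compounds spotted on small-molecule microarray slides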
[12] = yeast growth modulation, basal conditions, primary screen, YJM789 clinical isolate, OD600, 24 h (AID 1089);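 also: growth of clinical yeast isolate S. cerevisiae YJM 789 seeded 1000 cells per well; test concentration not given here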; settings: S. cerevisiae YJM789 growth, higher = more signal, called active from +8 up or from −8 down
[13] = fission yeast growth modulation, primary screen, strain 972, OD600, 24 h, no modulator (AID 1090);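 also: basal condition with compound alone and no growth modifier present; test concentration not given here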; settings: S. pombe 972 growth, higher = more signal, called active from +8 up or from −8 down
[14] = S. cerevisiae growth modulation with rapamycin, primary screen, strain BY4716, OD600, 96 h (AID 1091); settings: higher = more signal, called active from +8 up or from −8 down; also: test concentration not given here
[15] = biological target: Torsin-1A-interacting protein 2 (Homo sapiens) (UniProt Q8NFQ8); assay: LULL1 binders on small-molecule microarray, primary screen, cell lysate, human LULL1 lysate, 635/667 nm fluorescence (AID 1092); settings: hLULL1 lysate binding, 635 nm fluorescence, higher = more signal;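 also: probe is lysate of COS7 cells overexpressing human LULL1; score merges per-feature 667 nm fluorescence with signal-to-noise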
[16] = E. coli growth modulation, two-sided OD650, primary screen, E. coli filamentation project, strain DRC41, 24 h (AID 1093); settings: OD650, 24 h, higher = more signal, called active from +8 up or from −8 down;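 also: MC1000 strain lacking acrAB efflux and sulA so SOS filamentation is blocked; test concentration not given here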
[17] = small-molecule microarray binders of probe aLefty2, primary screen, biochemical, biotinylated probe, 635/667 nm fluorescence (AID 1094); settings: higher = more signal;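 also: score merges spot fluorescence near 667 nm with spot signal-to-noise ratio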
[18] = tested on: Noggin (protein binding on small-molecule microarray); assay: Noggin binders on small-molecule microarray, primary screen, biochemical, 635/667 nm fluorescence (AID 1095); settings: 635 nm fluorescence, higher = more signal;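 also: score merges 667 nm feature fluorescence with signal to noise over triplicate slides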
[19] = biological target: Neurogenic locus notch homolog protein 3 (Homo sapiens) (UniProt Q9UM47); assay: NOTCH3 binders on small-molecule microarray, primary screen, biochemical, 635/667 nm fluorescence (AID 1096); settings: NOTCH3 binding, 635 nm fluorescence, higher = more signal
[20] = small-molecule microarray binders of probe aEGFR, primary screen, biochemical, biotinylated probe, 635/667 nm fluorescence (AID 1097); settings: higher = more signal;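 also: probe is a biotinylated anti-EGFR antibody binding compounds printed on slides; score combines fluorescence near 667 nm and signal to noise of each spot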

Chain of Neurogenic locus notch homolog protein 3 (Homo sapiens) (Q9UM47 whole entry, looked up): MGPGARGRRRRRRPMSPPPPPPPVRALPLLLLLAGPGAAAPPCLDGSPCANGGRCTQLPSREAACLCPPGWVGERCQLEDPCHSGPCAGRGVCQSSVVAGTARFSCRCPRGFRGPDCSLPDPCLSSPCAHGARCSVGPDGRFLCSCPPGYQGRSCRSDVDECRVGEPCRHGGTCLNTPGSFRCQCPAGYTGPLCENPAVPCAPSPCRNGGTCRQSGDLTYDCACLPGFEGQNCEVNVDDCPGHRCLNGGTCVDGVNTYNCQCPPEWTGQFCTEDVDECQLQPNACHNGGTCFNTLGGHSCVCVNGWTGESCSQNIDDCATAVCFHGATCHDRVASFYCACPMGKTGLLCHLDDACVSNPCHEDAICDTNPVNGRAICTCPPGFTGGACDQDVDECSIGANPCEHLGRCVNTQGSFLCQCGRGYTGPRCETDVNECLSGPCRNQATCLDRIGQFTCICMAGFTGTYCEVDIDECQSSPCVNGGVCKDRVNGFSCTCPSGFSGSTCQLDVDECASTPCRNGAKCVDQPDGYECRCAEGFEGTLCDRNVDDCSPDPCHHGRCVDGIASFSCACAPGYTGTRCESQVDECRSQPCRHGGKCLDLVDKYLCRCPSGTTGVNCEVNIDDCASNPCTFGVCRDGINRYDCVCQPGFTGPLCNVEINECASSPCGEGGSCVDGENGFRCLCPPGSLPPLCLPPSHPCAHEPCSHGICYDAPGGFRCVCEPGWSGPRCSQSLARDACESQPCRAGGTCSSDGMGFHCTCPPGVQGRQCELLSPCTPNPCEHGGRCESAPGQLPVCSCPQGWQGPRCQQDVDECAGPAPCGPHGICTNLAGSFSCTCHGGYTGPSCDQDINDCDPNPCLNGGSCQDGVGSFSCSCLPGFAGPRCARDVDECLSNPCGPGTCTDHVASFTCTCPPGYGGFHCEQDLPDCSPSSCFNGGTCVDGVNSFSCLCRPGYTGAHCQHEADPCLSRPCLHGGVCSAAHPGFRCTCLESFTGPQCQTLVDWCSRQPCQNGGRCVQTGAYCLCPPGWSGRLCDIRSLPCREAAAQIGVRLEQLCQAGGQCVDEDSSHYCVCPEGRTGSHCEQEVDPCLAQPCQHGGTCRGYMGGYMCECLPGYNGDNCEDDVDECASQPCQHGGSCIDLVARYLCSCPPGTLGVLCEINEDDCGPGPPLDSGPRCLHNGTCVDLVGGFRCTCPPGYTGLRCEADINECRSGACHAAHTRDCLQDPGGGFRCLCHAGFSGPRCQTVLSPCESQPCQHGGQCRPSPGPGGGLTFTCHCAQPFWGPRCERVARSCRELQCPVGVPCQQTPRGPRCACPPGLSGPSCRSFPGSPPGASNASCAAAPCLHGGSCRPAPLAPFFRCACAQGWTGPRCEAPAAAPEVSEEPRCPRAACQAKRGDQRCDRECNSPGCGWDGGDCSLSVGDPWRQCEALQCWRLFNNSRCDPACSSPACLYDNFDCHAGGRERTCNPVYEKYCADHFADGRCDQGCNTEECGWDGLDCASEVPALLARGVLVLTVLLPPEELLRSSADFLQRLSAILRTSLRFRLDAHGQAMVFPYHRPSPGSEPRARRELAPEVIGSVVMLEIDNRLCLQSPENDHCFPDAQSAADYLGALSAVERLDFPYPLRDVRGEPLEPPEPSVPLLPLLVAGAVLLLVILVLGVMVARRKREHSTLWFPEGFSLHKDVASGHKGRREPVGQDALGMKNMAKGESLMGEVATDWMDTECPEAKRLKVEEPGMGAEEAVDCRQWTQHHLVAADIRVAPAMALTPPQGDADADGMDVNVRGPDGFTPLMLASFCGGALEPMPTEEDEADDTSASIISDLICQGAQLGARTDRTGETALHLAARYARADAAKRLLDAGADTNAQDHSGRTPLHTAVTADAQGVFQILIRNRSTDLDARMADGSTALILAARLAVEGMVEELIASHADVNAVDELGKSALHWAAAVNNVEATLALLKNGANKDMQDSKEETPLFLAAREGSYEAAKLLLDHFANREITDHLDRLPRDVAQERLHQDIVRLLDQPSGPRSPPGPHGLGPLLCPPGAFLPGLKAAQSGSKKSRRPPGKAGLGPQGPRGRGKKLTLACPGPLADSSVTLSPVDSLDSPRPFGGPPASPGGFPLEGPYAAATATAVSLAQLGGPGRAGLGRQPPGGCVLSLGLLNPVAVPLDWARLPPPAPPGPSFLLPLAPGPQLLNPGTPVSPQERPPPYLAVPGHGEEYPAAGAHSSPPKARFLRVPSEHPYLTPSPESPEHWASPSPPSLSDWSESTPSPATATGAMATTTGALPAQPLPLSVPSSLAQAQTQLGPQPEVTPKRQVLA
Chain of Pro-neuregulin-1, membrane-bound isoform (Homo sapiens) (Q02297 whole entry, looked up, the tested form may be a part, canonical isoform): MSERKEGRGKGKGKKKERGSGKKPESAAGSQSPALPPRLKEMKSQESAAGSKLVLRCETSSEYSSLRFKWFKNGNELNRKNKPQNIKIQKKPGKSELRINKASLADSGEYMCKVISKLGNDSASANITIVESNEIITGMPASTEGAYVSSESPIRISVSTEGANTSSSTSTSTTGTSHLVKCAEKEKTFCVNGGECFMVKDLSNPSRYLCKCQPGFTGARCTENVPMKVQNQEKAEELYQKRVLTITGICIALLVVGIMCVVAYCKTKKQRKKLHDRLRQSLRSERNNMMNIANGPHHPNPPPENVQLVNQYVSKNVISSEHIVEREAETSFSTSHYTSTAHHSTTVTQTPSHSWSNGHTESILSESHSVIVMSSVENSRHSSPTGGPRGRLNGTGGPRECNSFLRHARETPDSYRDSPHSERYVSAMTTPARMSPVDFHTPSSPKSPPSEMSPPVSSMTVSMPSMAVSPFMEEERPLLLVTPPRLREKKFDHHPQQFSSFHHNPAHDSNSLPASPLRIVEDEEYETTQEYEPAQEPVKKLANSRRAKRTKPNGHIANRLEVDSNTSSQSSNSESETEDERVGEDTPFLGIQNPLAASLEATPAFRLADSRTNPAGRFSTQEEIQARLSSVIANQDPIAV
Chain of Torsin-1A-interacting protein 2 (Homo sapiens) (Q8NFQ8 whole entry, looked up): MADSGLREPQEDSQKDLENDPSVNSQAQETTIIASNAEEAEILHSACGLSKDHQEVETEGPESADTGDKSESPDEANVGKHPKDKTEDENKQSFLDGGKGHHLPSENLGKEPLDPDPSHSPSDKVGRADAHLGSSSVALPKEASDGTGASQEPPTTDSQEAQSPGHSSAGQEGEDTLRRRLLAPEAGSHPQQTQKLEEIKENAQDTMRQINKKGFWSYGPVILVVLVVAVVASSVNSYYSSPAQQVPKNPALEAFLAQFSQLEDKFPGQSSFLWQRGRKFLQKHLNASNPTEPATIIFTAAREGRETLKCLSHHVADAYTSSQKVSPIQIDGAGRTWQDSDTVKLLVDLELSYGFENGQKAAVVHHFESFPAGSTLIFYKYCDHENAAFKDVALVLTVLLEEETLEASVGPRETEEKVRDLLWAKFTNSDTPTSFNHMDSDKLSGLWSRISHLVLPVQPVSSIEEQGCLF

SMILES	composite z-score [1]	composite z-score [2]	composite z-score [3]	composite z-score [4]	composite z-score [5]	composite z-score [6]	composite z-score [7]	z-score [8]	composite z-score [9]	composite z-score [10]	composite z-score [11]	z-score [12]	z-score [13]	z-score [14]	composite z-score [15]	z-score [16]	composite z-score [17]	composite z-score [18]	composite z-score [19]	composite z-score [20]
CN1C(=O)C2C=CC(C(O)c3ccccc3)N(Nc3ccccc3)C2C1=O (stereo not given)	0.527	-0.214	0.0444	-1.06	-0.0125	0.151	0.547	0.527 (inactive)	0.261	-0.301	0.47	-0.124 (inactive)	0.807 (inactive)	0.646 (inactive)	2.71	-1.79 (inactive)	0.0105	-1.09	-0.557	-0.0828
COc1ccc(CCNC(=O)[C@@H]2c3ccccc3C(=O)N(C3Cc4ccccc4C3)[C@H]2c2ccc(CO)cc2)cc1	0.287	-0.249	0.0628	0.219	-0.395	1.49	1.05	-1.06 (inactive)	-0.183	0.113	1.34	0.629 (inactive)	0.0128 (inactive)	0.332 (inactive)	1.75	-0.141 (inactive)	0.0349	-0.155	-0.145	-0.0624
COc1ccc([Si](C)(C)[C@H]2[C@H](CC(=O)N3Cc4ccccc4C[C@H]3CO)O[C@@]3(C(=O)N(Cc4ccc(N5CCC5=O)cc4)c4ccccc43)[C@@H]2C)cc1	0.061	0.859	0.0967	0.265	0.198	1.08	1.2	-4.57 (inactive)	0.983	0.115	1.54	-1.57 (inactive)	0.52 (inactive)	0.98 (inactive)	2.6	1.65 (inactive)	0.148	1.57	1.14	0.0321
O=C1OCCC/C=C\[C@H]2OC34C=CCN(c5ccc6ccccc6c5)C(=O)[C@H]3N(CCCCCCO)C(=O)[C@@H]4C12 (stereo not given in full)	0.221	-0.295	-0.0824	-0.648	-1.15	-0.177	1.25	-0.824 (inactive)	-0.307	-0.0239	0.0502	-1.96 (inactive)	-1.15 (inactive)	-0.533 (inactive)	0.132	1.1 (inactive)	-0.25	-0.695	0.086	-0.0597
COC(=O)c1c(CC[C@@H](CO)NC(=O)N[C@@H](C)Cn2cc(C3(O)CCCCC3)nn2)oc(C(C)=O)c1C(=O)OC	-0.548	1.14	-0.0512	1.01	1.25	0.518	1.3	1.2 (inactive)	0.817	-0.184	1.54	0.34 (inactive)	-0.261 (inactive)	0.107 (inactive)	1.16	-0.338 (inactive)	0.0621	1.16	1.05	0.173
O=C1c2ccccc2[C@](Cc2ccccc2I)(C(=O)NC2CC2)[C@H](c2ccc(CO)cc2)N1C1CCCCC1	-0.0129	0.677	-0.0989	0.418	1.48	1.62	1.41	-4.4 (inactive)	1.37	-0.926	1.56	1.13 (inactive)	0.525 (inactive)	2.36 (inactive)	2.38	0.257 (inactive)	-0.224	0.62	1.05	-0.36
COc1cc(CO)cc(I)c1O[C@H]1C=C(C(=O)NCCO)C[C@@H](N(CCN2CCOCC2)C(=O)C2CCOC2)[C@@H]1O (stereo not given in full)	-0.458	0.158	-0.12	0.501	-0.0056	-0.0813	-0.479	-1.22 (inactive)	0.0409	1.25	0.815	-0.263 (inactive)	-0.62 (inactive)	-0.679 (inactive)	-0.367	2.36 (inactive)	-0.0636	0.407	0.51	-0.099
O=C(NCc1ccccc1)[C@@H]1c2ccccc2C(=O)N(CC23CC4CC(CC(C4)C2)C3)[C@H]1c1ccc(CO)cc1	-0.906	0.0469	-0.0494	0.484	1.01	1.45	1.2	-3.34 (inactive)	0.193	-0.0994	1.55	-0.52 (inactive)	-0.0538 (inactive)	0.988 (inactive)	2.9	-0.668 (inactive)	-0.225	1.72	1.05	-0.137
CC(C)(C)C(=O)N[C@@H](c1ccc(Cl)cc1)[C@]1(C)C[C@H]1C1CCCCC1	1.05	0.845	0.282	0.57	1.51	2.09	1.19	-1.52 (inactive)	1.47	0.0053	1.05	0.553 (inactive)	0.613 (inactive)	-0.104 (inactive)	3.61	-0.21 (inactive)	0.43	-0.486	1.05	0.106
COc1ccc(C#Cc2ccc3c(c2)[C@]2(C(=O)N3)[C@H](c3ccccc3OCCO)N3[C@H](c4ccccc4)[C@H](c4ccccc4)OC(=O)[C@H]3[C@@H]2C(=O)O)cc1	-0.377	0.424	0.0406	1.16	1.34	1.74	1.28	-0.0646 (inactive)	0.336	0.132	1.54	3.22 (inactive)	1.13 (inactive)	0.629 (inactive)	3.09	0.0706 (inactive)	0.111	1.11	1.03	0.122
CCCCCC1=C2CNC(CCC)(C(=O)OC)C=C2C(C)C1=O (stereo not given)	0.327	0.0422	-0.0074	0.159	1.14	0.92	0.993	0.488 (inactive)	0.21	1.96	-0.523	0.0131 (inactive)	0.277 (inactive)	0.573 (inactive)	2.13	-0.48 (inactive)	0.0943	-0.236	0.358	0.189
O=C1NC(=O)C2C1C=CC(C(O)Cc1ccccc1)N2Nc1ccc(Cl)cc1Cl (stereo not given)	0.536	-0.169	-0.0374	-0.634	0.614	2	0.371	1.53 (inactive)	0.337	0.176	-0.403	-4.33 (inactive)	-1.51 (inactive)	-0.125 (inactive)	3.21	0.177 (inactive)	-0.0134	-0.49	0.332	-0.096
Cc1ccc(S[C@]2(C(=O)NCCN3CCOCC3)CC(=O)N(Cc3ccccc3Cl)[C@@H]2c2ccc(CO)cc2)cc1	0.268	-0.159	-0.0083	0.701	-0.32	0.956	1.15	-0.0709 (inactive)	-0.0909	-0.0994	-0.241	-1.17 (inactive)	-0.895 (inactive)	-0.812 (inactive)	3.07	0.149 (inactive)	-0.057	-0.157	0.201	-0.128
CCCCC(O)C1C=CC2C(=O)N(c3ccccc3)C(=O)C2N1Nc1ccccc1F (stereo not given)	1.12	0.0488	0.256	0.516	0.829	1.15	1.2	0.221 (inactive)	1.75	0.953	1.11	-0.0377 (inactive)	-0.579 (inactive)	1.03 (inactive)	2.99	-0.825 (inactive)	0.648	-0.0787	0.818	0.159
O=C1NC(=O)C2C1C=CC(C(O)c1cccc3ccccc13)N2Nc1ccccn1 (stereo not given)	-0.0559	0.143	-0.0281	0.357	1.19	0.961	0.39	0.661 (inactive)	0.125	-0.242	0.246	0.143 (inactive)	1.14 (inactive)	-0.207 (inactive)	1.37	0.213 (inactive)	0.127	-0.321	-0.198	-0.0766
COCCCN1C(=O)[C@@]2(c3ccc([N+](=O)[O-])cc3)CC(=O)N(C3CCCCC3)[C@@H]2c2ccc(CO)cc21	-0.246	0.178	-0.153	-0.118	-0.537	-0.214	0.467	1.07 (inactive)	-0.036	-0.134	0.996	0.134 (inactive)	0.734 (inactive)	-1.35 (inactive)	-0.701	0.56 (inactive)	-0.0782	0.549	-0.37	-0.128
COc1ccc(C(=O)Nc2cccc(CN3C(=O)[C@]4(O[C@H](CCO)[C@@H]([Si](C)(C)c5ccc(OC)cc5)[C@@H]4C)c4ccccc43)c2)cc1	-0.442	0.193	-0.102	0.285	0.484	0.621	1.09	-3.19 (inactive)	0.439	-0.179	1.56	0.412 (inactive)	-14.9 (active)	0.251 (inactive)	1.83	1.03 (inactive)	-0.164	0.822	1	-0.0675
COc1ccc(C(=O)O[C@H]2CC[C@]3(C)C4=C(CCC3C2(C)C)[C@]2(C)CC[C@H]([C@H](C)CCCC(C)C)[C@@]2(C)CC4)cc1 (stereo not given in full)	-0.581	0.191	-0.128	0.338	0.611	0.133	0.456	-1.16 (inactive)	0.18	0.0749	0.193	-0.292 (inactive)	-1.52 (inactive)	-0.262 (inactive)	-0.445	1.71 (inactive)	-0.0561	0.546	0.947	-0.0828
C=CCC(OC(C)=O)[C@@H]1[C@@H](N(Cc2ccc(-c3ccccc3)cc2)C(=O)Cc2ccc(F)cc2)c2cc(OCCCO)ccc2N1C(=O)c1ccc(-c2ccccc2)cc1 (stereo not given in full)	0.124	0.143	-0.0145	-0.0694	-0.305	-0.23	-0.937	-0.432 (inactive)	0.0621	-0.0994	-0.838	-2.19 (inactive)	-0.379 (inactive)	-0.694 (inactive)	-0.404	0.996 (inactive)	0.0631	-0.237	-0.239	-0.0372
